What follows are sequences tested on PXR homodimer (NR concentration 270 nM) (assay: PBM binding z-score (relative to random genomic background probes); higher = stronger binding; sequences stand for … in GC…GCGATTGACAGCGTAGAATGAAGG).
In short: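 Binding buffer was PBS pH 7.4 with 2% milk, 0.02% Triton X-100, 1 mM DTT, 0.2 mg/mL BSA and 0.4 mg/ml salmon testes DNA. In it, ligand-free nuclear receptor dimers were incubated 1 h on custom Agilent 4×180K protein-binding microarrays carrying double-stranded probes. Antibodies against each partner (one per run) detected binding, and z-scores were calculated against random background probes after regression normalization of scanned fluorescence.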
Work on CCTAGTTGGTCAGCAGGTCACACACCGGATATGA yielded a PBM binding z-score of 0.562.
Sequence AGTCAAAGTTCAGGAGGAGGTAACGTAAAGCACG has a PBM binding z-score of 1.96.
CCAGACAGGTGAGAAGTTAACTCAGCCTCGATTA showed a PBM binding z-score of 0.36.
In the case of TCGAGTAGGTTAGTCGGGGCATTAAGCCAACATA, the PBM binding z-score was -0.182.
In the case of CCTTCTGGGCCACGAAAGGTCATTGATTCAGTGA, the PBM binding z-score was 1.61.
TGTCAAAGTTCAAAGGTAACGTTAGTATCCACAC gave a PBM binding z-score of 4.38.
GCGAGTTGGTCAGTAAAAGGTCACACACCGGTCG showed a PBM binding z-score of 1.31.
In the case of ATATGTAGGTTAAGGGACATTCAGGTTGGTTCGC, the PBM binding z-score was 0.687.
In the case of CCTATTAGTTGGCCATAAGGGCAACCGAAGCTCG, the PBM binding z-score was 0.238.
GCTGCTAGGTCAAATGATGGTCAGCTAAAGCTCG was tested, and the PBM binding z-score was -0.505.
GCAGACAGGTGAAACGCAGGTCACTCAGGGTGGC gave a PBM binding z-score of -0.357.
With TCTATTAGTTGATTAGGACAACCGAAACAGCGGA the PBM binding z-score was 0.881.
Sequence ACTATTAGTTGACTCAGGGCAACCGATACGACGC has a PBM binding z-score of 0.569.
In the case of ATCTCTACGTAAAGATAGTTCAGTGAATGCAAAT, the PBM binding z-score was 0.219.
For CGTTACGGGTCACGAGGTTATAGCACGACGAGCG, the PBM binding z-score was 0.178.
Sequence TTTCAAAGTTCAAAGGTAACGTAAGTATCCACAC has a PBM binding z-score of 4.59.
With TCTGGCAGGCCAGAGGGTCACTCAAGAGGTACGG the PBM binding z-score was -0.371.
TCATATAGGTAAAGGTGTAAGTCGAACGATATGA showed a PBM binding z-score of -0.297.
With TTATATAGGTAAAGGTGAAAGTCGAACGATATGA the PBM binding z-score was 0.227.
With GATACAGGGTCACGGCCAGAGTACGCGTATTGAT the PBM binding z-score was 0.0972.
GCTAGCAGGCAATTTGGGTCACTCAATGACGGGC was tested, and the PBM binding z-score was -0.523.
In the case of CCTAGCCGGCCAGGGTCACTCAAGCATTTCGCTT, the PBM binding z-score was -0.583.

Source: the supplement of paper PMC6555819
